A short description of experiment [1]: optical density shifts of acrAB sulA E. coli – strain DRC41, OD650, 48 h, E. coli filamentation inducer project, primary screen (AID 1152).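 Also: E. coli MC1000 strain DRC41 lacking acrAB efflux pump and sulA.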 Particulars: higher = more signal, called active from +8 up or from −8 down.
Experiment [2] in a line: probe aLefty1 binding on compound microarray – biochemical, small-molecule microarray, 635/667 nm fluorescence, primary screen (AID 1153).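 Also: score merges spot fluorescence with signal-to-noise ratio from the scanned slide images.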 Particulars: higher = more signal.
A short description of experiment [3]: plasmodial surface anion channel blockers, osmotic lysis – cell-based, P. falciparum Indochina, OD700, 1 h, primary screen (AID 1154). Particulars: P. falciparum Indochina infected RBC osmotic lysis, higher = more signal, called active from +8 up or from −8 down.
Experiment [4] in a line: plasmodial surface anion channel blockers, osmotic lysis – cell-based, P. falciparum Indochina, OD700, 2 h, primary screen (AID 1155).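 Also: lysis reports solute entry through the parasite surface anion channel PSAC.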 Particulars: P. falciparum Indochina infected erythrocytes, higher = more signal, called active from +8 up or from −8 down.
Experiment [5] in a line: changes in parasitized red cell lysis, either direction – P. falciparum Indochina, OD700, 3 h, PSAC antagonist project, primary screen (AID 1156). Particulars: P. falciparum-infected erythrocytes, osmotic lysis, higher = more signal, called active from +8 up or from −8 down.
Experiment [6] can be described thus: plasmodial surface anion channel blockers, osmotic lysis – cell-based, P. falciparum Indochina, OD700, 18 h, primary screen (AID 1157). Particulars: P. falciparum Indochina infected erythrocytes, osmotic lysis OD700, 18 h; higher = more signal, called active from +8 up or from −8 down.
Experiment [7] in a line: S6 kinase pathway phospho-S6 level changes – cell-based, A549, cytoblot, luminescence, serum-stimulated, primary screen (AID 1158).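 Also: serum-stimulated A549 lung adenocarcinoma cells; signal is phosphorylated S6 detected by cytoblot immunostaining with HRP secondary.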 Particulars: 5 h, higher = more signal.
Experiment [8] concerns the target NADPH oxidase 2 (Homo sapiens) (UniProt P04839). Description: compounds shifting NOX2 Amplex Red fluorescence – cell-based, HEK293-NOX2, PMA-stimulated, NOX inhibitor project, primary screen (AID 1159). Also: test concentration not given here. To be noted: 45 min, higher = more signal, called active from +8 up or from −8 down.
Experiment [9] deals with NADPH oxidase 4 (Homo sapiens) (UniProt Q9NPH5). Description: compounds shifting NOX4 Amplex Red fluorescence – cell-based, HEK293-NOX4, tetracycline-induced, NOX inhibitor project, primary screen (AID 1160). To be noted: HEK293-NOX4, Amplex Red H2O2 fluorescence, 45 min; higher = more signal, called active from +8 up or from −8 down.
Experiment [10] has as its target NADPH oxidase 5 (Homo sapiens) (UniProt Q96PH1). Description: compounds shifting NOX5 Amplex Red fluorescence – cell-based, HEK293-NOX5, NOX inhibitor project, primary screen (AID 1161). To be noted: HEK293-NOX5, ionomycin, 45 min, higher = more signal.
The nature of experiment [11]: compound effects on lung adenocarcinoma cell viability – A549, calcein-AM fluorescence, 48 h, basal, profiling panel (AID 1162). Also: test concentration not given here. Particulars: higher = more signal.
A short description of experiment [12]: compound effects on differentiated 3T3-L1 adipocyte viability – cell-based, 3T3-L1 adipocytes, calcein-AM fluorescence, 48 h, basal, profiling panel (AID 1163). Also: test concentration not given here. Particulars: 3T3-L1 adipocytes viability, higher = more signal.
The nature of experiment [13]: compound effects on hepatocellular carcinoma cell viability – HepG2, calcein-AM fluorescence, 48 h, basal, profiling panel (AID 1164). Also: test concentration not given here. Particulars: higher = more signal.
Experiment [14] can be described thus: compound effects on multiple myeloma cell viability – MM1S, calcein-AM fluorescence, 48 h, basal, profiling panel (AID 1165).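 Also: viability of MM1S multiple myeloma cells under basal unstimulated conditions; test concentration not given here.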 Particulars: higher = more signal.
A short description of experiment [15]: calcein-AM signal in unstimulated myeloma cells – cell-based, calcein-AM fluorescence, 48 h, PK04 Diversity Set, profiling panel (AID 1166).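 Also: cells grown under basal conditions without added stimulus; test concentration not given here.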 To be noted: RPMI8226 myeloma viability, higher = more signal.
Experiment [16] can be described thus: JC-1 mitochondrial signal, unstimulated HepG2 cells – cell-based, JC-1 fluorescence, 24 h, 100 nL compound, profiling panel (AID 1167). Also: test concentration not given here. Particulars: HepG2 mitochondrial potential, higher = more signal.
A short description of experiment [17]: JC-1 mitochondrial signal, unstimulated adipocytes – cell-based, JC-1 fluorescence, 3T3-L1 adipocytes, 24 h, 100 nL compound, profiling panel (AID 1168). Also: test concentration not given here. Particulars: JC-1 mitochondrial fluorescence, higher = more signal, called active from +8 up or from −8 down.
Experiment [18] can be described thus: JC-1 mitochondrial signal, unstimulated myeloma cells – cell-based, JC-1 fluorescence, RPMI8226, 24 h, 100 nL compound, profiling panel (AID 1169). Also: test concentration not given here. To be noted: JC-1 mitochondrial potential fluorescence, higher = more signal.
Experiment [19] in a line: JC-1 mitochondrial signal, unstimulated MM1S myeloma – cell-based, JC-1 fluorescence, 24 h, 100 nL compound, profiling panel (AID 1170). Also: test concentration not given here. To be noted: MM1S mitochondrial potential, higher = more signal.
The nature of experiment [20]: resazurin metabolic signal in A549 cells – cell-based, resazurin fluorescence, 24 h, PK04 Diversity Set, profiling panel (AID 1171). Also: test concentration not given here. Particulars: A549 viability, higher = more signal, called active from +8 up or from −8 down.

We go through five molecules from PubChem BioAssay.

Where “and” joins values, the source holds several entries; their conditions need not be identical. Equal entries are not always repeated. More than one record can exist for a structure, and the calls need not agree. Calls of active or inactive are those of the source.

Chain of NADPH oxidase 5 (Homo sapiens) (Q96PH1 whole entry, looked up): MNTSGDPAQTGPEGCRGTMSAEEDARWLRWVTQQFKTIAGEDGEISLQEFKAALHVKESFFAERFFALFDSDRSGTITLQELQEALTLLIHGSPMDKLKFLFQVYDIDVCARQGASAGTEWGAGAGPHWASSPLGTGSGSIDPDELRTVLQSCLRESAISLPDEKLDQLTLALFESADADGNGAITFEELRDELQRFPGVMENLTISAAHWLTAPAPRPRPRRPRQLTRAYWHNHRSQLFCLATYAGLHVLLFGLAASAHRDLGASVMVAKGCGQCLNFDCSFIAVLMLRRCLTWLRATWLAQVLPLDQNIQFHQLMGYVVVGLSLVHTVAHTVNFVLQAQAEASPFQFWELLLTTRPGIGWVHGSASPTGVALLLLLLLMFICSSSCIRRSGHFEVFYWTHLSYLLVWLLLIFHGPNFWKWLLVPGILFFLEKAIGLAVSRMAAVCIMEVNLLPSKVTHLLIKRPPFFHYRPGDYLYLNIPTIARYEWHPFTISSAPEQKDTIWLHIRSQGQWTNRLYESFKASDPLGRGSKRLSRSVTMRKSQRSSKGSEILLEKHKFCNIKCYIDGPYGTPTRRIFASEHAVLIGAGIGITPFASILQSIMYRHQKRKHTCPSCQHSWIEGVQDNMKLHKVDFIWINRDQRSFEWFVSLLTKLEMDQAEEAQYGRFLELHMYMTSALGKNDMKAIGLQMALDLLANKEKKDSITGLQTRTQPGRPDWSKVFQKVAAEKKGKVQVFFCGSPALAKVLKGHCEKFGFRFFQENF
Chain of NADPH oxidase 4 (Homo sapiens) (Q9NPH5 whole entry, looked up): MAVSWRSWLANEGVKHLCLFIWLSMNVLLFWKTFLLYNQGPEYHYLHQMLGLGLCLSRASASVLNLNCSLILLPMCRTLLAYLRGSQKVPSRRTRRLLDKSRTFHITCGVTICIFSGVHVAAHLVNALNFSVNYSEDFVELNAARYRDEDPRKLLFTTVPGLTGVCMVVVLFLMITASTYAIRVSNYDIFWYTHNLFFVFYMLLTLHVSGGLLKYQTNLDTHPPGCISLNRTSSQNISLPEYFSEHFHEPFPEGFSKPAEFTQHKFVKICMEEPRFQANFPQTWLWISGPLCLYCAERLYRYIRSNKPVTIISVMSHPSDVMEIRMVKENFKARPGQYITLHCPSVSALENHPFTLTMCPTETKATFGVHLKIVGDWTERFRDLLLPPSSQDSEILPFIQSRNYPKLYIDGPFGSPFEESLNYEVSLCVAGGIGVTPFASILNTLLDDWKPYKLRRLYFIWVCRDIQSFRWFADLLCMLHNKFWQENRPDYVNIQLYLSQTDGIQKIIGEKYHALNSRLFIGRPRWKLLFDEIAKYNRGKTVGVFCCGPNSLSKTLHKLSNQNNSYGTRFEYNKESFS
Chain of NADPH oxidase 2 (Homo sapiens) (P04839 whole entry, looked up): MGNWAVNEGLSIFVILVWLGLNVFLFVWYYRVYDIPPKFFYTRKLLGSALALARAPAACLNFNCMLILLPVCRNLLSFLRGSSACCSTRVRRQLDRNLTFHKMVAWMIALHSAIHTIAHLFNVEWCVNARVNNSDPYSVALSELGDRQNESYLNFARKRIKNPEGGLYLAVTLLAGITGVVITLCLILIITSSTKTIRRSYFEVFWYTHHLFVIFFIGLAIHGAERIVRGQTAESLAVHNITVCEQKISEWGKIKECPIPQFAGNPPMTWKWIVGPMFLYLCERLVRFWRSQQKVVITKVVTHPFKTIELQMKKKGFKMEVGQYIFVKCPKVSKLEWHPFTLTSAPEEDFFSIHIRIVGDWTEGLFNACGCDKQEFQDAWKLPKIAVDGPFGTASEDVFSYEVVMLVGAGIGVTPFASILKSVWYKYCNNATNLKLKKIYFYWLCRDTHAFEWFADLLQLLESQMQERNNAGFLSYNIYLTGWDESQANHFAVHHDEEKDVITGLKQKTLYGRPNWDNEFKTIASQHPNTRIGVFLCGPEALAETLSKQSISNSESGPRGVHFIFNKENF

As for `C=CCN(CCCC)C(=O)C1N(CCOCCO)C(=O)C2C(C(=O)O)C3C=CC21O3` (stereo not given), the z-score was 0.151 (inactive) and -0.207 (inactive) in [1]; 0.461 (inactive) and -0.326 (inactive) in [3]; 0.703 (inactive) and 0.124 (inactive) in experiment [4]; -0.668 (inactive) and -0.506 (inactive) in experiment [5]; 0.0875 (inactive) and 0.111 (inactive) in experiment [6]; -0.0621 and 0.53 in experiment [7]. Further, the z-score is 0.502 (inactive) and 0.676 (inactive) in experiment [8]; -1.77 (inactive) and -2.02 (inactive) in experiment [9]; -0.512 and 0.152 in [10]; -0.397 and -0.276 in experiment [11]; 0.28 and -0.404 in [12]; -1.2 and -1.42 in experiment [13]. Also, the z-score in [14] was 0.929 and 0.966; in [15] it was -0.234 and 0.295; in [16] it was -0.419 and -0.964; in experiment [17] it was -0.309 (inactive) and -0.776 (inactive); in experiment [18], 0.563 and 0.0271; in experiment [19] it was 0.0912 and -0.0623. Also, the z-score in experiment [20] is -0.169 (inactive) and -0.593 (inactive). Also, in experiment [2], the composite z-score was -0.191 and -0.454.
`C=C[C@H](OC)[C@@H](O)c1ccc(O)c(F)c1`: the z-score in experiment [1] was -0.809 (inactive) and 0.573 (inactive); in experiment [3] it was -0.0463 (inactive) and 0.351 (inactive); in [4], 0.125 (inactive) and 0.702 (inactive); in experiment [5], -0.389 (inactive) and -0.0295 (inactive); in [6], -0.138 (inactive) and 0.403 (inactive); in experiment [7] it was -0.141 and 0.723. In addition, the z-score in experiment [8] is -1.01 (inactive) and -0.872 (inactive); in experiment [9] it was -0.137 (inactive) and -0.407 (inactive); in experiment [10], 0.0933 and -0.503; in experiment [11], -0.52 and -0.4; in [12], -0.345 and -0.128; in [13], -0.0991 and 0.594. Moreover, the z-score in experiment [14] is -1.17 and 1.06; in [15], 0.544 and 0.196; in experiment [16], -0.914 and 0.658; in experiment [17] it was -0.186 (inactive) and -0.636 (inactive); in experiment [18], 0.675 and 0.679; in experiment [19], -0.0752 and -0.474. In experiment [20], the z-score is -0.535 (inactive) and -0.0165 (inactive). Moreover, the composite z-score in experiment [2] is -0.266 and -0.148.
With `O=C1C[C@]2(c3ccc([N+](=O)[O-])cc3)C(=O)N(Cc3ccccc3)c3cc(CO)ccc3[C@H]2N1C1CCCCC1`, the z-score in [1] was 0.128 (inactive) and 0.873 (inactive); in experiment [3], 0.164 (inactive) and 11.5 (active); in [4] it was -0.198 (inactive) and 1.01 (inactive); in experiment [5] it was -0.57 (inactive) and 4.35 (inactive); in experiment [6] it was -0.434 (inactive) and -0.166 (inactive); in experiment [7] it was 0.483 and 2.97. The z-score in experiment [8] was 0.139 (inactive) and 1.55 (inactive); in experiment [9] it was 0.644 (inactive) and -1.56 (inactive); in experiment [10] it was -0.416 and -0.385; in experiment [11] it was -0.8 and 0.627; in experiment [12], 0.43 and 1.53; in experiment [13] it was -1.3 and 0.0974. Besides, the z-score was -0.514 and -2.14 in experiment [14]; -0.684 and -2.65 in experiment [15]; -0.236 and 0.352 in experiment [16]; -0.0101 (inactive) and -0.0655 (inactive) in experiment [17]; -0.469 and -0.544 in [18]; -0.152 and -0.189 in [19]. Moreover, the z-score in [20] is 0.466 (inactive) and -0.352 (inactive). In experiment [2], the composite z-score was -0.221 and -0.0626.
For the molecule `C=CCN(CCCCC)C(=O)C1N(C(C)(C)CO)C(=O)C2C(C(=O)O)C3C=CC21O3` (stereo not given), the z-score in experiment [1] is -0.548 (inactive) and -0.511 (inactive); in [3], -0.632 (inactive) and -0.588 (inactive); in experiment [4], -0.042 (inactive) and -0.318 (inactive); in [5] it was -0.694 (inactive) and -1.04 (inactive); in [6], -0.281 (inactive) and -0.646 (inactive); in [7], 0.0495 and 2.08. The z-score in experiment [8] is 1.02 (inactive) and 0.298 (inactive); in experiment [9], -0.188 (inactive) and -0.0857 (inactive); in experiment [10], 0.101 and 0.407; in experiment [11] it was -0.777 and -0.44; in [12], -0.472 and -0.0106; in experiment [13], 0.174 and -0.209. The z-score in experiment [14] was 0.369 and -0.0102; in [15], -0.187 and -0.148; in [16], -0.66 and -1.15; in [17] it was 0.044 (inactive) and -0.845 (inactive); in experiment [18] it was 0.776 and 0.876; in experiment [19], 0.861 and 0.681. Also, in experiment [20], the z-score was 0.0106 (inactive) and -0.0941 (inactive). Further, the composite z-score in experiment [2] was -0.717 and -0.18.
Turning to `COC(=O)C1=C(C)N(Cc2ccccc2)[C@]23O[C@](C(=O)OC)(C(=O)N2[C@@H]1c1ccccc1)[C@@H](c1ccccc1)[C@@H]3C(=O)c1ccccc1`, the z-score in experiment [1] was -1.1 (inactive) and 0.116 (inactive); in [3] it was 1.17 (inactive) and 0.647 (inactive); in experiment [4] it was -0.645 (inactive) and 0.238 (inactive); in [5] it was 0.372 (inactive) and 0.467 (inactive); in experiment [6], -1.38 (inactive) and 0.0752 (inactive); in [7], 1.39 and 0.0227. Further, the z-score was 2.38 (inactive) and 0.648 (inactive) in experiment [8]; 0.856 (inactive) and 0.876 (inactive) in [9]; 2.66 and 1.46 in [10]; 0.668 and 0.418 in [11]; 1.64 and 0.204 in experiment [12]; 0.344 and 0.832 in experiment [13]. Moreover, the z-score in experiment [14] is 0.54 and 0.391; in [15] it was -0.0139 and 0.294; in experiment [16], 2.68 and 2.31; in [17] it was 1.13 (inactive) and 0.417 (inactive); in experiment [18] it was 0.535 and -0.253; in experiment [19], -0.00272 and 0.667. Besides, the z-score in [20] was 0.266 (inactive) and 1.05 (inactive). Further, the composite z-score in [2] is -0.145 and -0.193.
